Data taken from ChEMBL document CHEMBL3988442, “University of Dundee, Small-Polar-MMV Screening Library” (2021).
For some of these results: Results with a measured potency or affinity are listed apart.

What was measured:
Parameters in all cases: scale not given: direction of the effect not stated beside the values
[1] = molecular target: Protein translocase subunit SecA (Escherichia coli (strain K12)) (UniProt P10408); assay: Assay to Identify E. coli SecA ATPase Inhibitors; format: functional; conditions: 30 µM
[2] = molecular target: T1, Ubiquitin-activating enzyme e1, putative (Leishmania donovani (strain BPK282A1)) (UniProt E9BSI1); assay: Leishmania donovani Ubiquitin Activating Enzyme (LdE1); format: functional; conditions: 30 µM
T1 sequence (whole entry): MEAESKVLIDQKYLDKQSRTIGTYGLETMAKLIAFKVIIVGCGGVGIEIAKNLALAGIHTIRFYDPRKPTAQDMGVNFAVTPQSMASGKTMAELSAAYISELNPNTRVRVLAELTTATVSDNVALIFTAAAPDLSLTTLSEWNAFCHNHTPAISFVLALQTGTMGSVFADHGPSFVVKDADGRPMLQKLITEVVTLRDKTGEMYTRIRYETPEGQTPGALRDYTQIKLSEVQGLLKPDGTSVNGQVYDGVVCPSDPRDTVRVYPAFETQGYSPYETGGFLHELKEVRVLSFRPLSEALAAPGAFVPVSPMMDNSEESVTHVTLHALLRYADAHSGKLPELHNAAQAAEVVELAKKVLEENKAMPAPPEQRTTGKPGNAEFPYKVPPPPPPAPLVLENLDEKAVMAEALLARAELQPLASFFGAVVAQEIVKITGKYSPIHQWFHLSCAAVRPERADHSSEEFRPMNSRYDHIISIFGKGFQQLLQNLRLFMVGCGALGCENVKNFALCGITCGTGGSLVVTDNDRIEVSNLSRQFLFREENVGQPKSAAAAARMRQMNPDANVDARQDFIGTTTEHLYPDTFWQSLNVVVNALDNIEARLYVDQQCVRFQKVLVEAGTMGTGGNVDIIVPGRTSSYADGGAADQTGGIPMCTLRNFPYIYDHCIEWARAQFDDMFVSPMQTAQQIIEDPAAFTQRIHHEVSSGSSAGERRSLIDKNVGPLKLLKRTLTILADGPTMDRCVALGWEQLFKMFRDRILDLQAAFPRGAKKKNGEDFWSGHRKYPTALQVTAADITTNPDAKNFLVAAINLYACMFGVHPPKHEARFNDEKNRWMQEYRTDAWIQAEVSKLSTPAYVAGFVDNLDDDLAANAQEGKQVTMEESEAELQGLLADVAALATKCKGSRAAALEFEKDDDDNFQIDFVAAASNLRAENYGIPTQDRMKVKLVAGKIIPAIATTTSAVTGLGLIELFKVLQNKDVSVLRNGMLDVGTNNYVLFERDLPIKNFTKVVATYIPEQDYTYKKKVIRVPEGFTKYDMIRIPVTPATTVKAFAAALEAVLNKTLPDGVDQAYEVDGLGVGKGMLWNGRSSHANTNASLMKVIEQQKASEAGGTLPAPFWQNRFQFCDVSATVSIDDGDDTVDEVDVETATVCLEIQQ

[3] = molecular target: AMP-activated protein kinase, AMPK (Homo sapiens) (UniProt P54646+O43741+P54619+Q9UGJ0+Q9Y478+Q13131+Q9UGI9); assay: AMP-dependent Kinase enzyme assay. An in vitro enzyme assay that detects ADP turnover that is directly proportional to AMPK activity. This uses naive AMPK that is activated during the assay with MK-8722; format: functional; conditions: 30 µM
[4] = molecular target: Sialic acid-binding Ig-like lectin 9 (Homo sapiens) (UniProt Q9Y336); assay: Hs-Siglec9 ALPHAscreen SOP 20170721; conditions: 10 µM
Trypanosoma cruzi = assay: Trypanosoma cruzi phosphomannomutase and mannose-1-phosphate guanylyltransferase assay; format: functional; conditions: 10 µM
[5] = molecular target: T2, Arginase-2, mitochondrial (Homo sapiens) (UniProt P78540); assay: in vitro enzyme assay to detect the production of urea directly proportional to the activity of Arginase II; format: functional; conditions: 33.3 µM; note: in the data most compounds retested in dose-response had high values
T2 sequence (whole entry): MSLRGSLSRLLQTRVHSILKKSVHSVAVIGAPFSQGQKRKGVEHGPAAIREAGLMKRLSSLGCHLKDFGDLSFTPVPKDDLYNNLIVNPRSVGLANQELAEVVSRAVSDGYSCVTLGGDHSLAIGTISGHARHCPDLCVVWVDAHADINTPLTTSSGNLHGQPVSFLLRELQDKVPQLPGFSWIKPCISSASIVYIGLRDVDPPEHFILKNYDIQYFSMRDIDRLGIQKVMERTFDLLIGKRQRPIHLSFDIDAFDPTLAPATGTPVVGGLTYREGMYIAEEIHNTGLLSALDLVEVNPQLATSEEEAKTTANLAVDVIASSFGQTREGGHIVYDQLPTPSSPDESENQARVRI

[6] = molecular target: T3, Proteasome subunit beta (Trypanosoma cruzi) (UniProt O96673); assay: Trypanosoma cruzi proteasome chymotrypsin-like activity (TcProtChymo) assay.; note: in the data most compounds retested in dose-response had high values; format: functional; conditions: 9.37 µM
T3 sequence (whole entry): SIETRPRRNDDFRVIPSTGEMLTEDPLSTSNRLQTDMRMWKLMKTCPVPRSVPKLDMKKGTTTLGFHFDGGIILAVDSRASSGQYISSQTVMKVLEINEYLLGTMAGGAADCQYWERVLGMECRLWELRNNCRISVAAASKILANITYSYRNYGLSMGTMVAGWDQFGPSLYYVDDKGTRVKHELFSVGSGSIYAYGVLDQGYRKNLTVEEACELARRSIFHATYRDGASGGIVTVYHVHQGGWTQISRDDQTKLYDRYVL

Homo sapiens = species on record: Homo sapiens; assay: To identify inhibition of the IFN signalling (Jak-Stat) pathway via expression of an eGFP reporter gene under the control of an IFN-stimulated response element (ISRE) containing MxA promoter.; format: functional; conditions: 30 µM
[7] = molecular target: T4, Tyrosyl-tRNA synthetase, putative (Trypanosoma cruzi (strain CL Brener)) (UniProt Q4DSP6); assay: Trypanosoma cruzi tyrosyl tRNA synthetase (TcYRS) _High Tyrosine SOP; format: functional; conditions: 30 µM; note: in the data most compounds retested in dose-response had high values
T4 sequence (whole entry): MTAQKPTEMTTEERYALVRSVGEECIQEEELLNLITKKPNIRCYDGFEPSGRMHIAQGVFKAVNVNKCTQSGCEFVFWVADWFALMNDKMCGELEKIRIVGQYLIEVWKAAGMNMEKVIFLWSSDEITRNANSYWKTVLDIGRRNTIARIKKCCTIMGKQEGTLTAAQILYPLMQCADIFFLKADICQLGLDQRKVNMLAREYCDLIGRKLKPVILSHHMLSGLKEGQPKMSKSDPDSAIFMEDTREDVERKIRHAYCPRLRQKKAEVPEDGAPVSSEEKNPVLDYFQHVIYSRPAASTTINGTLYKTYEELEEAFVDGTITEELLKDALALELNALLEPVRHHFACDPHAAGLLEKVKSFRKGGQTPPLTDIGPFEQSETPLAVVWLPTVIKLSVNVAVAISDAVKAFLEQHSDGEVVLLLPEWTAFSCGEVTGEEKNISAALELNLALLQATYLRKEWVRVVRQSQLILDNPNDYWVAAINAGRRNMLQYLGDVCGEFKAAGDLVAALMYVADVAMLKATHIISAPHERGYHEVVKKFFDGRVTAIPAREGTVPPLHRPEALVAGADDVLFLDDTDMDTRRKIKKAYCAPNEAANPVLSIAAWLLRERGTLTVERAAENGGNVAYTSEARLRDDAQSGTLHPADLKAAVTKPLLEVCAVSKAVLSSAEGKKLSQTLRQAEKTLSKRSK

[8] = molecular target: T4, Tyrosyl-tRNA synthetase, putative (Trypanosoma cruzi (strain CL Brener)); assay: Trypanosoma cruzi tyrosyl tRNA synthetase (TcYRS) SOP; format: functional; conditions: 30 µM
[9] = molecular target: Chromo domain-containing protein 1 (Saccharomyces cerevisiae (strain ATCC 204508 / S288c) (Baker's yeast)) (UniProt P32657); assay: ScCHD-1 Enzyme Inhibition Assay; format: functional; conditions: 30 µM; note: in the data most compounds retested in dose-response had high values
Chain of Chromo domain-containing protein 1 (Saccharomyces cerevisiae (strain ATCC 204508 / S288c) (Baker's yeast)) (P32657 whole entry, the tested form may be a part): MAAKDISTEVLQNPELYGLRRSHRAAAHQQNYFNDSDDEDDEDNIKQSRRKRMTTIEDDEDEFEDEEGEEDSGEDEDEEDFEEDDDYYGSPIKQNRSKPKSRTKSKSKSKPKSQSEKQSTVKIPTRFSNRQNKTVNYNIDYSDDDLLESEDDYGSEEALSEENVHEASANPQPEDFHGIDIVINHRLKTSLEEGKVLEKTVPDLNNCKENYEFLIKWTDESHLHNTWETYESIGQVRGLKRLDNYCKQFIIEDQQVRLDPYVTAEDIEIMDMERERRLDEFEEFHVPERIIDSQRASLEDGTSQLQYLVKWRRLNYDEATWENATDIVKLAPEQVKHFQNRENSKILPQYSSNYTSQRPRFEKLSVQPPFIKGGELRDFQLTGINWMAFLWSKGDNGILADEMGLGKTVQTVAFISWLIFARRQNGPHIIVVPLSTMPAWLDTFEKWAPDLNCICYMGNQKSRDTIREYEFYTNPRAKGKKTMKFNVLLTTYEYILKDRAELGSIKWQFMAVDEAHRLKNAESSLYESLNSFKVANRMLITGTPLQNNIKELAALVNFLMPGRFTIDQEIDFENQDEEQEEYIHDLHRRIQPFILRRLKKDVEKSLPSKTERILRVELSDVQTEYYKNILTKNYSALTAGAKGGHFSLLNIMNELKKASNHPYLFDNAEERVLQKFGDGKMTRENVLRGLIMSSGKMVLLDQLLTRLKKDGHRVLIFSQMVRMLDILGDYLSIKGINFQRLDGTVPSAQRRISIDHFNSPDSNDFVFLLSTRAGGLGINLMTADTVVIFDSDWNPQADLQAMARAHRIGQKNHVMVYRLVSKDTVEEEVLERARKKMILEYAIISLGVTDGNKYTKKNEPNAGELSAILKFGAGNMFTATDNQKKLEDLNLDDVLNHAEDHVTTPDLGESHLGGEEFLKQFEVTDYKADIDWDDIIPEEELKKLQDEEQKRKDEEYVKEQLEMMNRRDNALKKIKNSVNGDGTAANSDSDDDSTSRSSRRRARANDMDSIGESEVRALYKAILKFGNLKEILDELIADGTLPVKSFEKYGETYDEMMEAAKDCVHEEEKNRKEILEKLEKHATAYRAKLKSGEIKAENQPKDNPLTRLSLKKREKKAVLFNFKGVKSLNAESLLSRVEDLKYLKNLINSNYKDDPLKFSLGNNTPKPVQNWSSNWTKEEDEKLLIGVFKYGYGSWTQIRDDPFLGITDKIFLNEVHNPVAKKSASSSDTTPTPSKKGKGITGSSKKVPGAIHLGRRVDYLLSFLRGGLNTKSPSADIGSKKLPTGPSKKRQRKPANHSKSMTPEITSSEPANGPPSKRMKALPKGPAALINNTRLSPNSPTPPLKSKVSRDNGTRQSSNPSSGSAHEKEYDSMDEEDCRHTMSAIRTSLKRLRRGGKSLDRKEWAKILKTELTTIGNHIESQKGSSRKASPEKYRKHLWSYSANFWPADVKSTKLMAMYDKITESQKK

Chain of Sialic acid-binding Ig-like lectin 9 (Homo sapiens) (Q9Y336 whole entry): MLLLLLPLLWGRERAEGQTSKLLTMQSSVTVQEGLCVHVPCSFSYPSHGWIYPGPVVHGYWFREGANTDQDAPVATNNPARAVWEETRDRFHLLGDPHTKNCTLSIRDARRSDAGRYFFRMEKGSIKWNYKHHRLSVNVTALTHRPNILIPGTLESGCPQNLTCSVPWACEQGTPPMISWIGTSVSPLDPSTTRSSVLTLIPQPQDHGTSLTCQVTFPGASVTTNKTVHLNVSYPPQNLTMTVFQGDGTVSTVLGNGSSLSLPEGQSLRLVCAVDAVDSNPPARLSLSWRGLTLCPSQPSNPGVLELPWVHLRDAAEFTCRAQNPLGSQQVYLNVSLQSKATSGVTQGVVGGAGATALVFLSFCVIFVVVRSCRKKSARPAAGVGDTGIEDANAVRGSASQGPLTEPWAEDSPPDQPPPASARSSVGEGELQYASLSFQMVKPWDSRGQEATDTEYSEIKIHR
Chain of Protein translocase subunit SecA (Escherichia coli (strain K12)) (P10408 whole entry): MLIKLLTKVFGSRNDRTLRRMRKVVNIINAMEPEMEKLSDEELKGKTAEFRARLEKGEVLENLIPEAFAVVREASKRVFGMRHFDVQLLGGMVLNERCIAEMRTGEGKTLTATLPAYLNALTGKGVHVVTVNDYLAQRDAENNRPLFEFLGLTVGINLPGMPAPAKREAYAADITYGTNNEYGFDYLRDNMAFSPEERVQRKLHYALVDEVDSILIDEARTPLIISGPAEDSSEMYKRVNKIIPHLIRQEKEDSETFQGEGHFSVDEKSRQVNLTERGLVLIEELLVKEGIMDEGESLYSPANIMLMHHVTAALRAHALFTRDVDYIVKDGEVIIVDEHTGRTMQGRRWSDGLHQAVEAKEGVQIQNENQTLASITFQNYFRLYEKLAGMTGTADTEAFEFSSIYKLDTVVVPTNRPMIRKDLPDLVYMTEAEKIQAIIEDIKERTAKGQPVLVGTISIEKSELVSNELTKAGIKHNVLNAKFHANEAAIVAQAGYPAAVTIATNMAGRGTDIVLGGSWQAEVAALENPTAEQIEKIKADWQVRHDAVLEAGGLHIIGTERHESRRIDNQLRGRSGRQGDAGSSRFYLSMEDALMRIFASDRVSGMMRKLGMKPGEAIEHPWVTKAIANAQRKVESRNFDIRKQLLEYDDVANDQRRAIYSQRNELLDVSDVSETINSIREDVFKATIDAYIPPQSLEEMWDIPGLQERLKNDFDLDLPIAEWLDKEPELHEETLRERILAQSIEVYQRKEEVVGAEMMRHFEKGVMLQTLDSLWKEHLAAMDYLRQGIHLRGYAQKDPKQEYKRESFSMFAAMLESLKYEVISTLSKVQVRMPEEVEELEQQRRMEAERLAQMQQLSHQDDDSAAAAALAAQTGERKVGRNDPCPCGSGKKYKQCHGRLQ

| Structure (SMILES) | Percent Effect [1] | Percent Effect [2] | Percent Effect [3] | Percent Effect [4] | Percent Effect (Trypanosoma cruzi) | Percent Effect [5] | Percent Effect [6] | Percent Effect (Homo sapiens) | Percent Effect [7] | Percent Effect [8] | Percent Effect [9] |
| --- | --- | --- | --- | --- | --- | --- | --- | --- | --- | --- | --- |
| Cc1ccc(C)n1-c1ccc(C(=O)NCCNc2ncccn2)cc1 | -1.31% | 7.89% | -10.7% | -3.65% | 3.46% | -6.83% | 15% | -6.26% | 9.36% | 18.5% | 0.738% |
| NC(=O)c1cc(NC(=O)N2CCCCCC2)ccc1F | -2.22% | 16.2% | 5.3% | 2.48% | 2.15% | 30.4% | 11.1% | 44.5% | 6.93% | 13.4% | -2.07% |
| CCN(CC)C(=O)Cn1ccc2cc(NC(=O)C3CCCO3)ccc21 (stereo not given) | -3.96% | 26.3% | -13.9% | 1.14% | 6.39% | -1.53% | 16.5% | 2.47% | 6.37% | 17.1% | -14.2% |
| CC(NC(=O)NCCCN(C)S(C)(=O)=O)c1cccc(Cl)c1 (stereo not given) | 1.78% | 6.33% | 0.875% | -4.21% | -2.97% | 0.215% | 11.8% | 13.8% | 9.38% | 7.59% | 0.197% |
| CC(Cn1cccn1)NCc1nc(-c2cccc(Cl)c2)no1 (stereo not given) | -2.57% | -2.63% | 1.2% | 3.09% | 4.76% | 0% | 5.33% | 11.7% | 3.45% | 11.1% | 2.72% |
| Fc1cnc(N2CCCC3(CN(Cc4ccncc4)CCO3)C2)nc1 (stereo not given) | -2.51% | 13.3% | 12.9% | -0.573% | -2.95% | 1.63% | 12.2% | 8.63% | 8.51% | 16.7% | -5.31% |
| CC(C)N(C)Cc1cn2c(n1)CN(C(=O)Cc1ccsc1)CC2 | -5.71% | 2.74% | 3.83% | 1.25% | -2.78% | -2% | 7.28% | -1.74% | 5.21% | 6.17% | -0.437% |
| Cc1nc(CSCCC(=O)NCc2cccnc2N(C)C)cs1 | -0.871% | 20.2% | -1.17% | -7.06% | 5.38% | 4.56% | 7.45% | 5.3% | 6.4% | 24.1% | -7.54% |
| C=C(C)C(=O)N1CCC(C(=O)c2cc(C)cnc2N)CC1 | -7.55% | 5.33% | 0.0671% | 1.76% | 7.09% | -1.63% | 5.55% | 11.8% | 7.45% | 14.1% | -3.43% |
| O=C(NCC(=O)N1CCCCC1)c1ccc(Cl)cc1I | -0.681% | 5.41% | -6.27% | 3.75% | 8.49% | 0% | 10.5% | 13.7% | 2.65% | 12.2% | -1.27% |
| CC(C(=O)NCc1ccnc(N2CCN(C)CC2)c1)n1cccn1 (stereo not given) | -0.897% | 0% | -0.213% | 6.59% | 7.14% | 3.06% | -4.18% | 1.68% | 0.49% | 7.32% | -5.23% |
| O=C(c1cccnc1)N1CCC2(CC1)CCN(c1ccsc1)C2=O | -4.05% | -2.6% | 1.54% | -7.82% | -1.28% | -4.52% | 12% | -7.6% | -5.29% | -6.41% | 0.0389% |
| O=C(C1CCOC1)N1C[C@H]2CN(Cc3nccs3)C[C@H]2C1 (stereo not given in full) | -7.06% | 5.41% | 2.27% | -7.15% | -3.81% | -6.69% | 15.7% | -4.44% | 0% | 2.56% | -2.08% |
| CC(C)c1nn(CC(=O)N2CCCCC2)c(=O)c2c1cnn2C(C)(C)C | -2.78% | 11% | -3.21% | -1.33% | -4.31% | 0.455% | 16.5% | 17.3% | 2.15% | 12.5% | -6.96% |
| CCC(C)N(C)CCNC(=O)NCc1cccc(-n2cncn2)c1 (stereo not given) | -5.23% | 5.41% | -2.01% | 27.3% | 4.59% | 0.248% | 9.87% | -1.6% | 2.15% | 6.17% | -12.3% |
| COCc1ccccc1CNc1nnc(C)c(C)c1C#N | -6.03% | 5.41% | -21.1% | -1.29% | -1.39% | 4.62% | 17.9% | 30.3% | 4.95% | 6.1% | -2.15% |
| NC(=O)c1ccc2c(c1)nc1n2CCN(Cc2ccco2)C1 | -3.62% | 21.1% | 5.96% | 1.24% | 3.02% | -2.37% | 9.49% | 1.88% | 5.32% | 5.2% | 34.5% |
| O=C(O)c1c[nH]c2cc(NS(=O)(=O)c3cccc(Cl)c3F)ccc12 | -4.73% | -10.4% | -45.8% | 7.97% | 0.562% | 5.69% | 4.22% | 2.38% | -11.7% | -24.4% | 0.552% |
| Cc1cccc(CN2C(=O)CC[C@@H]3[C@H]2CCN3CC2CCOCC2)n1 | -3.19% | 16% | 1.45% | -4.46% | 2.36% | 0.699% | 14% | -19.1% | 5.32% | 11.5% | -4.59% |
| CO[C@@H]1CCN(Cc2cnn(C)c2)[C@@H]2CN(Cc3ccco3)C[C@@H]21 | -5.25% | 4% | 5.3% | 4.49% | -1.38% | -0.528% | 11.8% | -13.9% | 0% | 2.56% | -0.166% |
